Each structure is given as a SMILES string.

The first assay is described as follows: qHTS drug screen for cell cycle checkpoint inhibitors in PARPi-resistant BRCA-mutant ovarian cancer cell lines. (AID 1963452). The following applies: PEO1/OlaR viability, CellTiter-Glo luminescence, 96 h; measured here: PEO1 parental Z-AUC; stronger effect = lower value. An outline of the steps:
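PEO1, PEO4 and PEO1/OlaR ovarian cancer cells, 600 per well, exposed 96 h at 37C to a dilution series. Viability read by CellTiter-Glo luminescence, normalized to DMSO and empty wells; activity summarized as Z-AUC.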
A general note: Quantitative high-throughput screening tests each substance at several concentrations.
Take `CCOC(=O)c1ccc(OC(=O)CCCCCN=C(N)N)cc1`: the Z-AUC was found to be 1.13.

As for `Cn1nnc2c(C(N)=O)ncn2c1=O`, the Z-AUC amounted to 1.36.

In the case of `O=C(O)c1cn(C2CC2)c2cc(N3CCNCC3)c(F)cc2c1=O`, the Z-AUC turned out to be 0.154.

For `Cc1nnc(C(=O)NC(C)(C)c2nc(C(=O)NCc3ccc(F)cc3)c(O)c(=O)n2C)o1`, the Z-AUC was -0.195.

Take `NC(=O)c1cccc(N)c1`: the Z-AUC is 1.33.

For `CC(N)C12CC3CC(CC(C3)C1)C2` (stereo not given), the Z-AUC came out at 0.571.

For `C[C@@H](CN1CC(=O)NC(=O)C1)N1CC(=O)NC(=O)C1`, the Z-AUC was 1.43.

With `NC(=O)c1ccc2[nH]ccc2c1`, the Z-AUC is -0.451.

As for `Cn1c(=O)c2c(ncn2CC(O)CO)n(C)c1=O` (stereo not given), the Z-AUC was 0.956.

For the compound `COC(=O)Nc1nc2ccc(C(=O)c3ccccc3)cc2[nH]1`, the Z-AUC is -1.51.

Staying with this assay, now noted: PEO1/OlaR viability, CellTiter-Glo luminescence, 96 h; measured here: PEO4 Z-AUC; stronger effect = lower value.
With `O=S(=O)(c1cccc2cnccc12)N1CCCNCC1`, the Z-AUC worked out at 0.443.

Turning to `Oc1c(Cl)cc(Cl)c2cccnc12`, the Z-AUC is -0.27.

In the case of `Nc1nc(=S)c2[nH]cnc2[nH]1`, the Z-AUC was -1.01.

Consider `CCc1cc(C(N)=S)ccn1`, for which the Z-AUC was -0.17.

Take `C1CCC(C(CC2CCCCN2)C2CCCCC2)CC1` (stereo not given): the Z-AUC is -0.0366.

In the case of `CC(C)(C)NC(=O)[C@H]1CC[C@H]2[C@@H]3CC[C@H]4NC(=O)C=C[C@]4(C)[C@H]3CC[C@]12C`, the Z-AUC turned out to be 1.46.

`CC(C)(C)C(=O)OCOP(=O)(COCCn1cnc2c(N)ncnc21)OCOC(=O)C(C)(C)C`: the Z-AUC was -0.0203.

Take `CCn1cc(C(=O)O)c(=O)c2cc(F)c(N3CCN(C)CC3)cc21`: the Z-AUC was 1.07.

As to `CC1=CC(=O)c2ccccc2C1=O`, the Z-AUC worked out at 0.252.

Regarding `CCN(CC)CCn1c(=O)c(Cc2ccc(OC)cc2)nc2ccccc21`, the Z-AUC came to 1.19.

As to `CN(Cc1cc(Br)cc(Br)c1N)C1CCCCC1`, the Z-AUC came to 1.04.

For the compound `COC(c1ccccc1)(c1ccccc1)[C@H](Oc1nc(C)cc(C)n1)C(=O)O`, the Z-AUC is 1.24.

Turning to `CCOc1cc(N)c(Cl)cc1C(=O)NCC1CN(Cc2ccc(F)cc2)CCO1` (stereo not given), the Z-AUC was determined as 1.21.

Turning to `COc1ccc(-c2ccc3cc(C(=O)O)ccc3c2)cc1C12CC3CC(CC(C3)C1)C2`, the Z-AUC is -0.489.

Turning to `Nc1[nH]c(=O)ncc1F`, the Z-AUC amounted to 1.51.

With `O=C(O)c1cc(=O)[nH]c(=O)[nH]1`, the Z-AUC was -0.128.

Regarding `CC1=NN(c2ccccc2)C(=O)C1`, the Z-AUC was found to be 1.05.

With `COc1cc(NCc2ccc3nc(N)nc(N)c3c2C)cc(OC)c1OC`, the Z-AUC is -0.254.

Take `COc1cc([C@@H]2c3cc4c(cc3[C@H](O)[C@H]3COC(=O)[C@H]23)OCO4)cc(OC)c1OC`: the Z-AUC was -1.94.

With `C#CCN[C@@H]1CCc2ccccc21`, the Z-AUC was -0.739.

Take `CCOC(=O)c1ccc(OC(=O)CCCCCN=C(N)N)cc1`: the Z-AUC stood at 0.861.

For the compound `Cn1nnc2c(C(N)=O)ncn2c1=O`, the Z-AUC was 1.39.

As to `O=C(O)c1cn(C2CC2)c2cc(N3CCNCC3)c(F)cc2c1=O`, the Z-AUC is 0.682.

Regarding `Cc1nnc(C(=O)NC(C)(C)c2nc(C(=O)NCc3ccc(F)cc3)c(O)c(=O)n2C)o1`, the Z-AUC was -0.396.

For `NC(=O)c1cccc(N)c1`, the Z-AUC is 0.943.

For the compound `CC(N)C12CC3CC(CC(C3)C1)C2` (stereo not given), the Z-AUC turned out to be 0.722.

As for `C[C@@H](CN1CC(=O)NC(=O)C1)N1CC(=O)NC(=O)C1`, the Z-AUC is 0.873.

Consider `NC(=O)c1ccc2[nH]ccc2c1`, for which the Z-AUC was -0.798.

As for `Cn1c(=O)c2c(ncn2CC(O)CO)n(C)c1=O` (stereo not given), the Z-AUC amounted to 0.893.

On to `COC(=O)Nc1nc2ccc(C(=O)c3ccccc3)cc2[nH]1`, for which the Z-AUC is -1.61.

Values taken from PubChem BioAssay (NCATS).
